The source of these data is PubChem BioAssay AID624094 (National Center for Advancing Translational Sciences (NCATS), 2012).

SMILES strings stand for the structures. Inconclusive results are not listed. Calls of active or inactive are those of the source. Calls follow the shape of the dose curve; as a rule, active = well fitted inhibition curve with a large enough effect; inconclusive = small, poorly fitted or top-dose-only effect; inactive = flat fitted curve, though single readings scatter.

In the test the target is Dual specificity protein kinase CLK4 (Homo sapiens) (UniProt Q9HAZ1). The test is described as follows: Confirmation Assay for Inhibitors of Clk4 (Kinase-Glo Assay): KU probe. To be noted: recombinant Clk4, Kinase-Glo ATP luminescence. The procedure:
NIH Molecular Libraries Probe Production Centers Network [MLPCN] NIH Chemical Genomics Center [NCGC] MLPCN Grant: 1R03MH084827-01 Assay Submitter (PI): Tom Misteli NCGC Assay Overview: Clk4 (Invitrogen, cat# PV3839) was assayed using ATP and the RS repeat peptide (AnaSpec cat # 61722) as substrates. Following the Clk4 reaction, the remaining ATP levels were detected using Promega Kinase-Glo technology wherein the remaining ATP from the kinase reaction is detected using Ultra-Glo luciferase and D-luciferin which generates a bioluminescence signal from the ATP.
NCGC Assay Protocol Summary: Two uL/well of substrate-buffer solution (100 uM RS peptide, 1 uM ATP, 25 mM Tris pH7.5, 10 mM MgCl2, 0.5 mM EGTA, 2.5 mM DTT, 0.01% Triton X-100 final concentration) was dispensed into 1536-well, assay plates (Greiner, solid white medium-binding plates) with Aurora Discovery BioRAPTR Flying Reagent Dispenser (FRD; Beckton-Dickenson). Using a Kalypsys pin tool equipped with a 1536-pin tool, 23 nL of compound solution was transferred to the assay plate. […] Luminescence was detected with the ViewLux plate reader (Perkin Elmer, Waltham, MA) after 5 min incubation using a 5 second exposure time and 2x binning.

Dual specificity protein kinase CLK4 (Homo sapiens), sequence (Q9HAZ1 whole entry, looked up): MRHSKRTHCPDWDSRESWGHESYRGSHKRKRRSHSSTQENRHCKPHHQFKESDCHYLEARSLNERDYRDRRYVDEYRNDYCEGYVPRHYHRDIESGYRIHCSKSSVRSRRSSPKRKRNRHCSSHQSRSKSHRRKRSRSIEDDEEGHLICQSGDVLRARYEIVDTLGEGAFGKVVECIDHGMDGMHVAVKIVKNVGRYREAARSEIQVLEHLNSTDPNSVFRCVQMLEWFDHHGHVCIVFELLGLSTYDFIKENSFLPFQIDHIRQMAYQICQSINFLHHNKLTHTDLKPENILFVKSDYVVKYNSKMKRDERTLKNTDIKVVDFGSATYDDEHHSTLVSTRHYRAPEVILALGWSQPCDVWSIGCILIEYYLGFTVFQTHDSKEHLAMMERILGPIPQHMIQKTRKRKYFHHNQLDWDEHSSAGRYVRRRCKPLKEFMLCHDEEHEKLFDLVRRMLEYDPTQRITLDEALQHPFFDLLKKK

Regarding `Clc1ccc(CNc2ccnc(-c3ccc4c(c3)OCO4)n2)cn1`, the Potency is 29.2 µM (active).

Consider `Cc1cc(CNc2ccnc(-c3ccc4c(c3)OCO4)n2)cnc1F`, for which the Potency was 9.23 µM (active).
